For one sequence, binding signal results are on record in publication PMC7862700, “An all-to-all approach to the identification of sequence-specific readers for epigenetic DNA modifications on cytosine”.

What all share (test): DAPPL (digital affinity profiling via proximity ligation, sequencing); 10 mM Tris-HCl pH 7.5, 50 mM NaCl, 1 mM DTT, 4% glycerol, room temperature, 30 min; GST-TFs on glutathione beads, 16-mer random dsDNA library, 0.1% formaldehyde crosslink after washing; high values mean tight binding
Experiment [1] concerns the target T1, FLI1 (Homo sapiens, UniProt Q01543 1-452).
T1 sequence: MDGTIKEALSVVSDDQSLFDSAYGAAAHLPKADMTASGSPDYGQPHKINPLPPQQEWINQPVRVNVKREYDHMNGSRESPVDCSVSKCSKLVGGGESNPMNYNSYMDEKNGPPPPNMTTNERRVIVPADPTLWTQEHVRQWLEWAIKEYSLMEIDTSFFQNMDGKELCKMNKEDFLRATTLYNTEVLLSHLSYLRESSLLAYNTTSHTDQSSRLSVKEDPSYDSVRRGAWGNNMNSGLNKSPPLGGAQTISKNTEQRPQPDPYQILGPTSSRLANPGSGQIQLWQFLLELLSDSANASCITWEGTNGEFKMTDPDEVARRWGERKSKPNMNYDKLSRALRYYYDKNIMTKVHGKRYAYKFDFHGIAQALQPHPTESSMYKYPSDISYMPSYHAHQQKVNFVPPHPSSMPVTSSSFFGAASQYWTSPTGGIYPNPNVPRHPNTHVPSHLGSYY
Conditions: protein: recombinant; tags: N-terminal GST; dsDNA, one strand shown. The method in brief: (§1)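 Each value of binding signal is a hexamer's read frequency for a factor divided by the same hexamer's frequency in the tag-only sample. Barcoded, bead-captured GST fusions of human transcription factors made in yeast were pooled with that sample and incubated with 200 nmole of a random double-stranded 16-mer DNA library in Tris/NaCl/DTT/glycerol buffer at room temperature for 30 min. Washing, 0.1% formaldehyde crosslinking, proximity ligation, PCR and Illumina NextSeq500 sequencing followed.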

Experiment [2] addresses T2, ELK1 (Homo sapiens, UniProt P19419 1-428).
T2 sequence: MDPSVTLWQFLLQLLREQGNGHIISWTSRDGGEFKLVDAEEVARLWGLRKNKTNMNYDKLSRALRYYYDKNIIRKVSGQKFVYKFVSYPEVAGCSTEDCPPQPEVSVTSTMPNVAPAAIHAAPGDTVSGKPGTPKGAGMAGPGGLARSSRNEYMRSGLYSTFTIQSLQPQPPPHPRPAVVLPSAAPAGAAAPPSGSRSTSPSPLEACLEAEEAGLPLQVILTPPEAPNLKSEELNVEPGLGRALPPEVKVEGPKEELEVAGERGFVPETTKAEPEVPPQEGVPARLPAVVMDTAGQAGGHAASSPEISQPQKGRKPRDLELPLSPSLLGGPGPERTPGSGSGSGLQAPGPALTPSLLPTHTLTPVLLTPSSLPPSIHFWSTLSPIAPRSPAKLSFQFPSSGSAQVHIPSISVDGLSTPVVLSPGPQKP
To be noted: protein: recombinant; tags: N-terminal GST; dsDNA, one strand shown. The method in brief: as §1

Experiment [3] addresses T3, GABPA (Homo sapiens, UniProt Q06546 1-454).
T3 sequence: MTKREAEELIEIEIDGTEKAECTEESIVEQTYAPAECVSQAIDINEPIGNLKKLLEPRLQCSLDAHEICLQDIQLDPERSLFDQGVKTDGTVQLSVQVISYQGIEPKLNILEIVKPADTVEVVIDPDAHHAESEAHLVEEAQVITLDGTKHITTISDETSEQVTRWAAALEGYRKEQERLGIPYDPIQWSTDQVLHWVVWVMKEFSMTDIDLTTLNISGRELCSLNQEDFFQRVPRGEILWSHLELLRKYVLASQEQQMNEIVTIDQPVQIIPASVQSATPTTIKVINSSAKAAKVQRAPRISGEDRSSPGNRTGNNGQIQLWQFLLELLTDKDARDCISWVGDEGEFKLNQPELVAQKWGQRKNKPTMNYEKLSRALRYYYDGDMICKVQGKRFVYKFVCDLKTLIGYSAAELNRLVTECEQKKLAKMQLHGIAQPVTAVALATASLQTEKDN
Conditions: protein: recombinant; tags: N-terminal GST; dsDNA, one strand shown. The method in brief:
as §1

Experiment [4] deals with T4, ERG (Homo sapiens, UniProt P11308 1-479).
T4 sequence: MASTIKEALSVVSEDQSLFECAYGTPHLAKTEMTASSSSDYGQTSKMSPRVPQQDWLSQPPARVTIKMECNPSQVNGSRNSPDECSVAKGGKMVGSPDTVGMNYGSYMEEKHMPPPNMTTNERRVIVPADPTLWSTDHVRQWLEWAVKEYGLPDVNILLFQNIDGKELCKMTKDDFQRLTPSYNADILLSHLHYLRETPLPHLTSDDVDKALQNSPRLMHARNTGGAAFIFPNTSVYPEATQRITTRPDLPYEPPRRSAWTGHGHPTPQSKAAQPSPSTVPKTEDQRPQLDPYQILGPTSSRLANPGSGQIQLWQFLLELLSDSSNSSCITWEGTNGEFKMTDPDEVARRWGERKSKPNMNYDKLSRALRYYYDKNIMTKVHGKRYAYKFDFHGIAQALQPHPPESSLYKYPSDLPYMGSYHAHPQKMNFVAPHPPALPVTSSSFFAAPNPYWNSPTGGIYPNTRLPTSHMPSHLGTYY
Conditions: protein: recombinant; tags: N-terminal GST; dsDNA, one strand shown. The method in brief: as §1

Experiment [5] addresses ELF1 (Homo sapiens, UniProt P32519 1-619). To be noted: protein: recombinant; tags: N-terminal GST; dsDNA, one strand shown. The method in brief: as §1
The target of experiment [6] is SPI1 (Homo sapiens, UniProt P17947 1-270). To be noted: protein: recombinant; tags: N-terminal GST; dsDNA, one strand shown. The method in brief:
as §1

Experiment [7] addresses SPIB (Homo sapiens, UniProt Q01892 1-262). Conditions: protein: recombinant; tags: N-terminal GST; dsDNA, one strand shown. The method in brief:
as §1

Experiment [8] has as its target T5, ELK3 (Homo sapiens, UniProt P41970 1-407).
T5 sequence: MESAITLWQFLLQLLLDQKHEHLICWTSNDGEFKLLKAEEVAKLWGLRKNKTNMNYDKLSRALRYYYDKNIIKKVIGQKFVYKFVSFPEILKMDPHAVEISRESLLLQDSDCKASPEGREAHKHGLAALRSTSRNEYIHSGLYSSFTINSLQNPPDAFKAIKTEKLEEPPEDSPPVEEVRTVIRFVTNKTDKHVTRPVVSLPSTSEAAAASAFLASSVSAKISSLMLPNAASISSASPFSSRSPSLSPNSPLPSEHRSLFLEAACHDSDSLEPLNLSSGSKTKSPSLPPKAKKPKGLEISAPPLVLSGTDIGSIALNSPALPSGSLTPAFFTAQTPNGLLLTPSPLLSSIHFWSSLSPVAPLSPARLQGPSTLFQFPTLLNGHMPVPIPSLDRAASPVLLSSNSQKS
To be noted: protein: recombinant; tags: N-terminal GST; dsDNA, one strand shown. The method in brief: as §1

For experiment [9], the target named is HSF1 (Homo sapiens, UniProt Q00613 1-529). To be noted: protein: recombinant; tags: N-terminal GST; chain copies: 3; dsDNA, one strand shown. The method in brief:
as §1

The target in experiment [10] is ELF4 (Homo sapiens, UniProt Q99607 1-663). Conditions: protein: recombinant; tags: N-terminal GST; dsDNA, one strand shown. The method in brief:
as §1

The target in experiment [11] is T6, ELK4 (Homo sapiens, UniProt P28324-2 1-405).
T6 sequence: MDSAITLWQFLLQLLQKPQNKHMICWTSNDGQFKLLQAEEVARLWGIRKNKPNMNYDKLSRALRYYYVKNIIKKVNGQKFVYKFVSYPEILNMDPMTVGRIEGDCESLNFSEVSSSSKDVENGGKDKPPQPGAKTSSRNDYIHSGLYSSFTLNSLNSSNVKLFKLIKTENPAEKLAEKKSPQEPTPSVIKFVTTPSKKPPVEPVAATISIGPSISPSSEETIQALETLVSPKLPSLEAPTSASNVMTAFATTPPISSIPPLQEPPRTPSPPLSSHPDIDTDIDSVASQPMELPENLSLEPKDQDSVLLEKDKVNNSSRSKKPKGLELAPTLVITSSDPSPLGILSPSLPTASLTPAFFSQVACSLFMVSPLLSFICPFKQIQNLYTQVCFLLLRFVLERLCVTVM
Conditions: protein: recombinant; tags: N-terminal GST; dsDNA, one strand shown. The method in brief:
as §1

Sequence of HSF1 (Q00613 whole entry): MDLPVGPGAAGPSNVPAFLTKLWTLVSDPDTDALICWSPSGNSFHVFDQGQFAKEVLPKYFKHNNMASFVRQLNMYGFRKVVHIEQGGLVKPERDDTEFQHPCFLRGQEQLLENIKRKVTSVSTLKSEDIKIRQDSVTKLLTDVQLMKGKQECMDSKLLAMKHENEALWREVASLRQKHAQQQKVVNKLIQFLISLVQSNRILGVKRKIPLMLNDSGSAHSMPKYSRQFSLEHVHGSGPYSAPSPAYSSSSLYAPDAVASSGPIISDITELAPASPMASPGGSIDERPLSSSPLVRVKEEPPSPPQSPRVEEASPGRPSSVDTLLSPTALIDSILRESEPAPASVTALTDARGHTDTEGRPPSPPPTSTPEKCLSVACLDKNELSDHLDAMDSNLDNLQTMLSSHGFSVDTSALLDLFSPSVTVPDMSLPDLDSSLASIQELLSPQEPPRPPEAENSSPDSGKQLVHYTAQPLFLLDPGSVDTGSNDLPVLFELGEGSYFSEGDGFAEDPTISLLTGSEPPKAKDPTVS
Sequence of ELF1 (P32519 whole entry): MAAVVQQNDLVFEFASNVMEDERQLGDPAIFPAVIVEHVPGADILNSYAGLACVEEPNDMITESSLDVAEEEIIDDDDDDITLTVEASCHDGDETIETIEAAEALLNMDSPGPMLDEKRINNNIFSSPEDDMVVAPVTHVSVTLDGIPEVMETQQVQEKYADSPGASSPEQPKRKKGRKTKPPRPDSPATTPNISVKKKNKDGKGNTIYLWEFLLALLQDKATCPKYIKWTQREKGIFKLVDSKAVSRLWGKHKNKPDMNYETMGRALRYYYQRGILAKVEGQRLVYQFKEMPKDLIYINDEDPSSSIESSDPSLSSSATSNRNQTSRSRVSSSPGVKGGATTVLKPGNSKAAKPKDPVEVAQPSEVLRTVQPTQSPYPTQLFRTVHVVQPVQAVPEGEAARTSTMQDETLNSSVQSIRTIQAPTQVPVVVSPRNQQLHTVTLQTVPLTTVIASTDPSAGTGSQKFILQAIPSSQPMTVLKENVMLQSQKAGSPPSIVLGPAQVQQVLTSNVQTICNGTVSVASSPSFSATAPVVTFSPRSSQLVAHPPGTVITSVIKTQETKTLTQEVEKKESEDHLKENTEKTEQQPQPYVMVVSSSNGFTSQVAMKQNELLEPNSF
Sequence of ELF4 (Q99607 whole entry): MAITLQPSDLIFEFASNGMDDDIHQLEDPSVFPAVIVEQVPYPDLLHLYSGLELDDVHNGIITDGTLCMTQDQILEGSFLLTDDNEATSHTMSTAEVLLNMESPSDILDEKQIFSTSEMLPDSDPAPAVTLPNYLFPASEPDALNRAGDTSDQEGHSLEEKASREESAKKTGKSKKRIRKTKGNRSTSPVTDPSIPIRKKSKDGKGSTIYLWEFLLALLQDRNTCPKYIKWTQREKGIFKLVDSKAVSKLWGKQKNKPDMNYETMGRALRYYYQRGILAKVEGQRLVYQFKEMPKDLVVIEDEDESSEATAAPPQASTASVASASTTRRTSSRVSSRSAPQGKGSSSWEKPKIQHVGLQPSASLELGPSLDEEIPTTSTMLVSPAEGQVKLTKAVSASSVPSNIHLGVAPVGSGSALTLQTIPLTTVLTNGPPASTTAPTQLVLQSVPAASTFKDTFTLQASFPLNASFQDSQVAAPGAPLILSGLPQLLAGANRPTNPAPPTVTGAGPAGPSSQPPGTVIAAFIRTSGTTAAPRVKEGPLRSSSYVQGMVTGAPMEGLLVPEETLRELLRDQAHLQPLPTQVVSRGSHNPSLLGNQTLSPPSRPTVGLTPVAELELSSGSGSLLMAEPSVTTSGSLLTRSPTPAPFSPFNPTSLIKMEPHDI
Sequence of SPIB (Q01892 whole entry): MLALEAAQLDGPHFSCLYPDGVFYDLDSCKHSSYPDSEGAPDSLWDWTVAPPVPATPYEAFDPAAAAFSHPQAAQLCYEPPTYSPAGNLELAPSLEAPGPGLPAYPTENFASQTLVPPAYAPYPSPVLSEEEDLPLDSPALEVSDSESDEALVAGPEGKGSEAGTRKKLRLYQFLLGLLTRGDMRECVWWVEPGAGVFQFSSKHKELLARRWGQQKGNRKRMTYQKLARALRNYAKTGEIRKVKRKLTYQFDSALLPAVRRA

With CGCGAT, the binding signal in [1] is 1.02 fold enrichment (6-mer frequency, TF over GST control); in [2] it was 1.07 fold enrichment (6-mer frequency, TF over GST control); in experiment [3] it was 1.09 fold enrichment (6-mer frequency, TF over GST control); in [4] it was 1.09 fold enrichment (6-mer frequency, TF over GST control); in experiment [5] it was 1.06 fold enrichment (6-mer frequency, TF over GST control); in experiment [6], 1.09 fold enrichment (6-mer frequency, TF over GST control). Besides, the binding signal in experiment [7] is 1.03 fold enrichment (6-mer frequency, TF over GST control); in experiment [8] it was 1.07 fold enrichment (6-mer frequency, TF over GST control); in experiment [9], 1.23 fold enrichment (6-mer frequency, TF over GST control); in [10], 1.07 fold enrichment (6-mer frequency, TF over GST control); in [11], 1.22 fold enrichment (6-mer frequency, TF over GST control).
